Compound activity as filed in PubChem.
EPAC2 ag – qHTS for Agonist of cAMP-regulated guanine nucleotide exchange factor 4 (EPAC2): primary screen. Rap guanine nucleotide exchange factor 4 (Homo sapiens), Q8WZA2. EPAC2 activation, biochemical qHTS; response scale: 100% = 6.5 mM cAMP response. Potency, µM (titrated, usually from 154 µM), inactives show top-dose activation, hits mostly activators. 0.079% of 360,000 active. AID 720711, 2013; further: potency means the concentration at half of the fitted maximal effect; nearly all actives have a fitted effect of over 50% in size
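qHTS, titration series. 100 nM EPAC2 / 250 nM Rap1B-BODIPY-GDP / 50 uM GDP; RT; ex 480/em 540 nm, 5-min reads to 30 min. Norm. to 6.5 mM cAMP = activation.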
EPAC1 ag – qHTS for Agonist of cAMP-regulated guanine nucleotide exchange factor 3 (EPAC1): primary screen | Rap guanine nucleotide exchange factor 3 (Homo sapiens), O95398 | EPAC1 agonist qHTS, biochemical assay; response scale: 100% = response to 6.5 mM cAMP | Potency, µM (doses to about 154 µM), without a hit: top-dose activation, actives largely listed as activators | 0.073% of 360,000 active | AID 720707, 2013; further: potency means the concentration at half of the fitted maximal effect; nearly all actives have a fitted effect of over 60% in size
Target sequence (O95398 whole entry, looked up): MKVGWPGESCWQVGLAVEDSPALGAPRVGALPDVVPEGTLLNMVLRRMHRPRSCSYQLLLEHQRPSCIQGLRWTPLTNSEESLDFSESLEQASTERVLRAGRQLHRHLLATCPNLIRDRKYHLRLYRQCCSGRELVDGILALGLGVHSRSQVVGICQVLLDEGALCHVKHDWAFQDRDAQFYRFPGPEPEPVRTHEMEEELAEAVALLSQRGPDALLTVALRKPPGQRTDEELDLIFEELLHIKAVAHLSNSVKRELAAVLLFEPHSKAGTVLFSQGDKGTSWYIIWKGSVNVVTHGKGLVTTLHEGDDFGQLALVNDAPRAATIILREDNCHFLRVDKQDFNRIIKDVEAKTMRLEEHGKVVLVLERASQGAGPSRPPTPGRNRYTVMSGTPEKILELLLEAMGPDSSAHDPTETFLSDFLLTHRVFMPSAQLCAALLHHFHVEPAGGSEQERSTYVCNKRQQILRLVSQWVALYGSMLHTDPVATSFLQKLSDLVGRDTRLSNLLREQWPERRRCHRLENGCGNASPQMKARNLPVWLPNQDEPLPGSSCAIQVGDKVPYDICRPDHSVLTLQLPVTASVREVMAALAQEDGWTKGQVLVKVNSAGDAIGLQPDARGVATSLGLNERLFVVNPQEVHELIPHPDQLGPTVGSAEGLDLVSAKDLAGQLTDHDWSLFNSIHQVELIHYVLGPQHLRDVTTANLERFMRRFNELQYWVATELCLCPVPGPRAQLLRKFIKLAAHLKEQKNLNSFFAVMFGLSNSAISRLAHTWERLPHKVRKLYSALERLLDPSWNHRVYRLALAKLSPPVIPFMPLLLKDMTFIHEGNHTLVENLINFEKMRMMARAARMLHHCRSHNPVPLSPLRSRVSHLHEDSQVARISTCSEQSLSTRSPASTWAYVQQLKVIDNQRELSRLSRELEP
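Read-out is the fluorescence drop as BODIPY-GDP leaves Rap1B (480 nm excitation, 540 nm emission), recorded every 5 minutes over 30 minutes. Reactions held 100 nM EPAC1, 250 nM Rap1B–BODIPY-GDP and 50 uM GDP, with 6.5 mM cAMP setting full activation.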
EPAC1 antagonist – qHTS for Antagonist of cAMP-regulated guanine nucleotide exchange factor 3 (EPAC1): primary screen. EPAC1 GEF assay, Rap1b-BODIPY-GDP exchange fluorescence. Potency, µM (doses to about 115 µM), without a hit: top-dose activity change, negative = inhibition, usual class: inhibitors. 0.14% of 360,000 active. AID 720709, 2013;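 further: potency means the concentration at half of the fitted maximal effect; plate controls were vehicle for no effect and positive control for full effect; nearly all actives have a fitted effect of over 50% in size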
EPAC2 antagonist – qHTS for Antagonist of cAMP-regulated guanine nucleotide exchange factor 2 (EPAC2): primary screen; Rap guanine nucleotide exchange factor 4 (Homo sapiens), Q8WZA2; EPAC2 GEF exchange of Rap1B-BODIPY-GDP, fluorescence; Potency, µM (doses to about 114 µM), without a hit: at the highest dose activity, negative = inhibition, most hits filed as inhibitors; 0.18% of 360,000 active; AID 720708, 2013; further: potency means the concentration at half of the fitted maximal effect; on the % scale 0 is the no-effect control and ±100 the full control effect; nearly all actives have a fitted effect of over 45% in size
hERG WT inh – qHTS for Inhibitors of KCHN2 3.1: Wildtype qHTS; U2OS, BacMam KCNH2, thallium flux FluxOr; hits give low values; activity change, % at 1.84 µM; 0.37% of 340,000 active;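 active means maximum activity change below -70%; inconclusive means maximum activity change between -70% and -50%; inactive means maximum activity change above -50%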; further: on the % scale 0 is the no-effect control and ±100 the full control effect
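U2OS cells transduced with wild-type KCNH2 virus are loaded with FluxOr dye for 45 min, and thallium flux is measured in kinetic reads before and after stimulation buffer. Rate constants are normalized to DMSO controls.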
KCNH2 3.1 block – qHTS for Inhibitors of KCHN2 3.1: Mutant qHTS. 0.95% of 340,000 active. U2OS KCNH2 3.1, thallium flux FluxOr; hits give low values. Potassium voltage-gated channel subfamily H member 2, brain isoform KCNH2 3.1 (human). activity change, % (tested at about 1.8 µM);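 active means maximum activity change below -70%; inconclusive means maximum activity change from -70% to -50%; inactive means maximum activity change above -50%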;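 further: thallium influx rate constant from kinetic fluorescence after stimulation buffer; on the % scale 0 is the no-effect control and ±100 the full control effect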
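Virally transduced U2OS (3.1 isoform, 4 h infection in dark at RT) → overnight 37 C → FluxOr + Red40 in HBSS/HEPES, 45 min → stimulation buffer, 2 min kinetic read → rate constant vs DMSO controls.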
Numbers without * were called inactive; u = inconclusive; x = no result given. This is a sample that favours compounds with a hit; in the whole collection about 1.4% have one here. Unless noted, the call rests on the fitted dose curve; in most records, active means well fitted curve in the direction sought with a large enough effect; inconclusive means small, poorly fitted or top-dose-only effect, or another doubt; inactive means no such curve, though single readings can be large; an effect the other way counts as inactive or inconclusive.

SMILES	EPAC2 ag	EPAC1 ag	EPAC1 antagonist	EPAC2 antagonist	hERG WT inh	KCNH2 3.1 block
O=C(COc1ccc2ccccc2c1)N1CCN(Cc2c[nH]c3ccccc23)CC1	-6%	2%	16%	16%	19	-10
Cc1nc2cc(C(F)(F)F)ccc2n1C1CCN(Cc2nnnn2Cc2cccs2)CC1	-7%	-4%	13%	11%	-20	-75*
COc1ccc(CC(=O)N2C[C@H]3C[C@@H](C2)c2cccc(=O)n2C3)cc1	8%	1%	-4%	1%	-1	0
CC(OC(=O)COc1ccc(Nc2ccccc2)cc1)C(=O)N(C)c1ccccc1 (stereo unspecified)	8%	-39%	-27%	u	-3	-10
COC1CC2C=C(C)C=CC=CC(=O)NC(c3ccccc3)CC=CCCC(O)CC(=O)C2=C1O (stereo unspecified)	3%	-16%	u	-4%	x	x
O=[N+]([O-])c1ccc(N(CCO)CCO)c2c1no[n+]2[O-]	-114%	-111%	56µM*	u	-34	-92*
